Assay outcomes deposited in PubChem BioAssay by National Center for Advancing Translational Sciences (NCATS).
MARV entry inh: blocks Marburg virus binding to or entry into cells; Potency, µM (doses to about 37.8 µM), without a hit: at the highest dose activity change, negative = inhibition, actives largely listed as inhibitors; Marburg virus pseudotyped entry inhibition, cell reporter; actives 1.8% (n = 300,000); AID 540276; calls by dose curve; tested in HEK293 cells; note: potency is the fitted concentration of half-maximal effect; % is set by controls: 0 for no effect and ±100 for the full control effect
VACV mCherry inh: vaccinia inhibition (mCherry reporter) | Vaccinia virus mCherry reporter infection, fluorescence | Potency, µM (series often up to 36.5 µM), without a hit: at the highest dose activity change, negative = inhibition, hits mostly inhibitors | actives 0.63% (n = 310,000) | AID 720579; calls by dose curve; tested in A549 cells; note: potency is the fitted concentration of half-maximal effect; % is set by controls: 0 for no effect and ±100 for the full control effect; nearly all actives have a fitted effect of over 35% in size
LASV entry inh: Lassa virus entry inhibition | Lassa virus pseudotype entry inhibition, cell reporter | Potency, µM (highest dose often 37.9 µM), for inactives: at the top dose activity change, negative = inhibition, hits mostly inhibitors | actives 1.2% (n = 300,000) | AID 540256; calls by dose curve; tested in HEK293 cells; note: potency is the fitted concentration of half-maximal effect; % is set by controls: 0 for no effect and ±100 for the full control effect; nearly all actives have a fitted effect of over 50% in size
CHX counter: counter-screen hit for Shiga toxin inhibitors, cycloheximide. actives 12% (n = 300,000). AID 2314. cell reporter, cycloheximide protein synthesis inhibition counterscreen. max response, %; in the data active = max response mostly above about 13%, no sharp cut-off; inactive = mostly below about 14%; note: read at 38.3 µM for the half of the compounds with a filed dose; 0% is about no effect
VACV Venus inh: inhibitors of vaccinia virus (Venus reporter); Vaccinia virus Venus reporter expression, fluorescence; Potency, µM (titrated, usually from 36.5 µM), for the others: top-dose activity change, negative = inhibition, actives largely listed as inhibitors; actives 0.46% (n = 330,000); AID 720580; calls by dose curve; tested in A549 cells; note: potency is the fitted concentration of half-maximal effect; % is set by controls: 0 for no effect and ±100 for the full control effect; nearly all actives have a fitted effect of over 30% in size
Shiga toxin inh: blocks Shiga toxin action in Vero cells; Vero cells, Shiga toxin protein synthesis inhibition reporter; actives 9.2% (n = 290,000); inhibition, % at 38.7 µM; AID 2315; in the data active = inhibition mostly above about 28%, no sharp cut-off; inactive = mostly below about 43%; note: 0% is about no effect
* = called active by the depositor; i = inactive; ? = inconclusive; / = no result given; + = active, no number; [ ] = another dose, or the depositor's remark. Many of the other results were omitted from the sample, so hits are more common in it than they were.

SMILES	MARV entry inh	VACV mCherry inh	LASV entry inh	CHX counter	VACV Venus inh	Shiga toxin inh
c1ccc(CSc2nnc(SCc3ccccn3)s2)nc1	?	/	?	30*	/	59*
Cn1cc(Cl)c(/C(N)=N/OC(=O)c2ccccc2C(F)(F)F)n1	/	/	/	50*	/	91*
CCC(CC)c1nnc(NC(=O)COc2ccc3c(c2)OCO3)s1	?	-16%	-20%[46.1 µM]	-1	10%	15
CN1c2ccsc2C(O)=C(C(=O)Nc2ccccc2)S1(=O)=O	6%	/	18%	11	/	-1
COc1ccc(/C=N/NC(=S)Nc2ccccc2)cc1COc1ccc(Br)cc1	/	/	/	9	/	36
O=[N+]([O-])c1nn(-c2ccc3c(c2)OCCO3)n(O)c1=NCc1ccc(F)cc1Cl	24%[46.1 µM]	?	?	50*	-4%	131*
CCOC(=O)N/N=C1\C[C@@H](O)[C@@H](O)[C@@H]2[C@@H]3C(=O)N(Cc4ccccc4)C(=O)[C@@H]3CC[C@H]12	25%[14.2 µM]	/	/	/	/	/
CN(c1ccc(O)cc1)c1nc(-c2ccccc2)cs1	?	-27%	?	62*	?	+
COc1ccc(NC(=O)c2cc(-c3ccco3)on2)cc1OC	14%[46.1 µM]	-7%	17%	17	-9%	28
NS(=O)(=O)c1cccc(NC(=O)Nc2ccccc2)c1	11%	-16%	24%	11*	-5%	26
Cc1cc(C(=O)CN2C(=O)NC3(CCCc4ccccc43)C2=O)c(C)n1Cc1ccccc1 (centres undefined)	-12%	/	11%	25*	-19%	20
O=C(O)CCC(=O)NCCn1c(-c2ccccc2)csc1=Nc1ccccc1	-4%[46.1 µM]	-2%	7%[46.1 µM]	19*	0%	49
CN=c1scc(-c2ccc(Br)cc2)n1C	7%[46.1 µM]	/	19%	2	-19%	-11
COc1ccc(C(=O)NN)cc1	12%[46.1 µM]	-7%[7.34 µM]	1%	24*	-11%[7.34 µM]	59
Cc1ccc(/C=c2/sc3n(c2=O)CCCN=3)o1	?	/	18%	35*	/	60*
C=CCCCN1C=C(C(=O)OCC)C(c2ccccc2)NC1=O (centres undefined)	-11%[14.2 µM]	/	/	/	/	/
CC(=O)Oc1ccc(N(C(C)=O)S(=O)(=O)c2ccc(C)cc2C)c2ccccc12	/	/	/	-1	/	-6
C/C(=N\Nc1nc2ccccc2c(=O)n1O)c1ccco1	?	i	-1%[46.1 µM]	47*	-7%	62*
CC1N(C)c2cc(NC(=O)c3ccco3)ccc2C1(C)C (centres undefined)	?	130%	?	44*	163%	74*
CCOc1cc(-c2nc(-c3ccc(Br)cc3)no2)cc(OCC)c1OCC	26%[46.1 µM]	4%	9%[46.1 µM]	/	-1%	/
Cc1cc(NC(=O)CSc2ccccn2)no1	12%	/	?	11	/	-4
CC(=O)Nc1ccc(NC(=O)c2cc3sccc3n2Cc2ccc(Cl)cc2)cc1	4%[46.1 µM]	-12%	?	/	-5%	/
CCN1C(=O)C2(c3ccccc31)c1c(oc3ccc(C)cc3c1=O)C(=O)N2CCCOC(C)C (centres undefined)	0%[46.1 µM]	-2%	-6%[46.1 µM]	/	0%	/
CC1CCCC(NC(=S)NC(=O)c2ccccc2Br)C1C (centres undefined)	-8%	-7%	?	9	-19%	+
CCOc1ccc(CC(=O)Nc2c(C(=O)c3ccccc3)oc3ccc(OC)cc23)cc1OCC	8%[46.1 µM]	2%	6%[46.1 µM]	/	-17%	/
SMILES	MARV entry inh	VACV mCherry inh	LASV entry inh	CHX counter	VACV Venus inh	Shiga toxin inh
CCCCCCC1(C)NC(c2ccc3c(c2)OCO3)=CC(c2cc(Br)ccc2O)N1 (centres undefined)	/	/	/	32	/	41
CC(C)Oc1ccc(C2CC(=O)N(C)C2=O)cc1 (centres undefined)	/	/	/	-3	/	23
Fc1ccccc1-c1nc(-c2ccccc2)oc1NCc1ccccc1	1%[14.2 µM]	/	/	/	/	/
CCN1/C(=C2/OC(=S)N(C)C2=O)Sc2ccccc21	13%	-12%	15%	-4	-13%	3
O=C(Nc1nccs1)c1csc2c1CCCC2	?	-23%	?	36*	-13%	88*
CC(=O)Nc1ccc(Oc2ncccn2)cc1	/	/	/	/	14%	/
COc1ccc(-c2nc3c(C(=O)NCCN(C)C)cccc3c3ccccc23)cc1	?	-14%	?	/	?	/
Cc1ccc(-c2nc3ccccc3[nH]2)cc1NC(=O)COc1ccc(Cl)cc1Cl	-1%[46.1 µM]	?	3%[46.1 µM]	/	?	/
O=c1cc(NCc2ccccc2)nc2ccccn12	?	i	1%	17*	-27%	38
Cc1cccc2nc(-c3ccco3)c(Nc3ccc4c(c3)OCO4)n12	?	?	?	31*	0%	24
CC(C)(C)OC(=O)N1CCNc2ccccc2C1	2%[46.1 µM]	/	?	12*	-21%	+
CC(C)NC(=O)C1(C)CCN1C(=O)c1c(F)cccc1F (centres undefined)	/	7%	/	/	17%	/
CSCC(=O)N1CCCC(CNC(=O)c2ccccc2Cl)C1 (centres undefined)	-2%[46.1 µM]	-14%	3%[46.1 µM]	15*	-9%	28
COc1ccccc1C(=O)NNC(=O)c1ccc(Cl)cc1	/	/	/	17*	/	21
CCN1CCN(c2cc(C)c3cc(NC(=O)c4ccc(OC)c(OC)c4)ccc3n2)CC1	?	?	-1%[46.1 µM]	4	-13%	-17
CCCCN(C1CCS(=O)(=O)C1)S(=O)(=O)c1cccs1 (centres undefined)	16%[46.1 µM]	i	-2%	/	-13%	/
N#Cc1ccsc1NC(=O)c1cccc([N+](=O)[O-])c1	-8%[46.1 µM]	-15%	0%	23*	-9%	52*
O=C(Nc1ccc(NC(=O)C2CC2)cn1)c1ccccc1	?	2%	5.6µM*	26*	9%	43*
Cc1cccc(C(=O)N2CCC(=O)N(C(COCc3cccc(Cl)c3)Cc3ccccc3)CC2)c1 (centres undefined)	-8%	-24%	8.2µM*	-4	-26%	-12
CC1CC(=O)N(c2ccc(C(C)C)cc2)C(=O)C1	/	/	/	-1	/	3
COc1ccc(/C=N/NC(=O)c2cccc(Br)c2)cc1COc1ccccn1	2%[46.1 µM]	-16%[7.34 µM]	-11%	14*	-4%[7.34 µM]	11
Cn1c(CCN2CCN(c3ccccn3)CC2)nc2cc(NS(=O)(=O)c3ccccc3)ccc21	/	/	/	9	/	-5
COc1ccc(-c2noc(CCCC(=O)N3CCOCC3)n2)cc1	-6%[46.1 µM]	i	-7%[46.1 µM]	11	-8%	13
COc1cccc(N2CCN(CC(=O)C34CC5CC(CC(C5)C3)C4)CC2)c1	9%	-5%	-3%	-4	-15%	-22
CN(C)/C=N/C(=S)Nc1ccccc1	1%[46.1 µM]	-5%	26%	19*	4%	88
O=C(c1cc2ccccc2oc1=O)N1CCN(c2ccccn2)CC1	2%	-17%	28%	-1	-8%	2
O=C(Cc1ccc(Cl)cc1)NN1C(=O)c2ccccc2C1=O	7%	/	0%	-3	/	2
O=C(NC(c1ccc(F)cc1)c1ccc2ccccc2n1)C1CCN(CCOc2ccc(F)cc2)CC1 (centres undefined)	/	11µM*	/	/	10µM*	/
O=C(Nc1ccc2c(c1)OCCO2)c1c(Cl)cccc1Cl	/	i	/	/	-2%	/
CC1=NN(C(N)=S)C(=O)C1N=Nc1c(C)n(C)n(-c2ccccc2)c1=O (centres undefined)	-19%	i	2%	/	-5%	/
